# Measurements reported in PubChem BioAssay (NCI).
# The panel holds about 83,000 compounds, 20% with a hit somewhere; the sample as a whole holds those more often.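 For each line, cells grew in 96-well plates with the test compound present at a single concentration for 48 hours.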 Active and inactive are the calls of the source. The calls were made as follows: active = growth percent below 10; inactive = the rest.
# Tested on: SK-MEL-2 melanoma
# Assay: NCI-60 one-dose screen, 48 h (100 = growth as untreated, 0 = no growth, -100 = all killed)
# Details: 10 µM unless noted
row,Compound,growth
1,COc1cc2c(cc1OCc1ccccc1)C(CC(C)C)=[N+](C)CC2,82.1% (inactive)
2,CC(=O)O[C@H]1CC[C@H]2[C@@H]3CC=C4c5nc(-c6ccccc6)sc5CC[C@]4(C)[C@H]3CC[C@]12C,82% (inactive)
3,N#CC1(c2ccccc2)CCN(Cc2ccccc2)CC1,99.6% (inactive)
4,COc1ccc(/C=C\c2cc(OC)c(OC)c(OC)c2)cc1OCC(=O)Nc1nc2ccc(OC(F)(F)F)cc2s1,15.6% (inactive)
5,CC(C)(C)C(=O)OCOP(=O)(NCc1ccccc1)C1CCCN(O)C1=O (centres undefined),53.7% (inactive)
6,CC(=O)Nc1ccc(NC(=O)c2ccc([As](O)O)cc2)cc1,96% (inactive)
7,O[C@H](CN1CC1)[C@@H](O)CN1CC1,87% (inactive)
8,Cc1cc(C)c(CBr)c(C)c1,102% (inactive)
9,CCOP1(=O)CC(C)=C(Cl)C(P(=O)(OCC)OCC)C1 (centres undefined),104% (inactive)
10,CC12CCC3C(CCC4=CC(=O)CCC43CF)C1CCC2=O (centres undefined),97.2% (inactive)
11,C=C1[C@@H](C)[C@H]2[C@H](Cc3ccccc3)NC(=O)[C@]23[C@@H](O)/C=C/[C@@](C)(O)C(=O)[C@@H](C)C/C=C/[C@H]3[C@@H]1O,65.1% (inactive)
12,NC(=O)C(Br)c1ccccc1 (centres undefined),83.9% (inactive)
13,CCC(=O)Nc1ccc(Cl)c(Cl)c1,94.3% (inactive)
14,CC[C@H](C)[C@@H]1OC(=O)C(C)(C)[C@H](O)[C@H](Cc2ccccc2)OC(=O)[C@H](C(C)C)OC(=O)[C@@H](NC(=O)c2cccc(NC=O)c2O)[C@@H](C)OC1=O,36.2% (inactive)
15,NC(=S)c1cn(C2OC(CO)C(O)C2O)c2ncnc(N)c12 (centres undefined),-58.1% (active)
16,Nc1ncnc2n[nH]nc12,12.5% (inactive)
17,COc1cc(/C=C/[N+](=O)[O-])cc(OC)c1,59.6% (inactive)
18,Clc1cccc(NCOOC2(OOCNc3cccc(Cl)c3)CCCCCC2)c1,92.4% (inactive)
19,Brc1ccc2c(c1)c(-c1nc(-c3c[nH]c4ncccc34)cs1)cn2CCN1CCOCC1,80% (inactive)
20,O=C1C(Cl)=C(N2CCOCC2)C(=O)c2ccccc21,119% (inactive)
21,CC1=C(CCCNS(C)(=O)=O)C2=C(C)C3(CC3)[C@@](C)(O)C(=O)C2=C1,-44.7% (active)
22,CCN(CCO)C(Cc1ccccc1)c1ccccc1 (centres undefined),105% (inactive)
23,CCCCC1(CCC)C(=O)NC(=S)NC1=O,91.2% (inactive)
24,CC[C@H](C)[C@H](NC(=O)[C@H]1CCCCN1C)C(=O)N(C)[C@H](CC(=O)c1nc(C(=O)N[C@@H](Cc2ccccc2)C[C@H](C)C(=O)O)cs1)C(C)C,37.8% (inactive)
